The text below walks through data of ChEMBL document CHEMBL1157539, “Thousands of chemical starting points for antimalarial lead identification” (Nature, 2010).

The structures appear in SMILES notation.

Common to all, as to assay type: functional
Assay [1] has as its system Plasmodium falciparum. In words: GSK_TCMDC: Inhibition of Plasmodium falciparum 3D7 in whole red blood cells, using parasite LDH activity as an index of growth. Test compounds present at 2uM.
Assay [2] concerns Plasmodium falciparum. In words: GSK_TCMDC: Inhibition of Plasmodium falciparum Dd2 in whole red blood cells, using parasite LDH activity as an index of growth. Test compounds present at 2uM.
Assay [3] concerns HepG2. In words: GSK_TCMDC: Percent inhibition of human HepG2 cell line. Test compounds present at 10uM.

As usually defined, the Inhibition is the share of the control response that was lost under treatment. Read a high Inhibition as a response far below the control. In the case of `Cc1cc(NC(=O)c2ccco2)ccc1OC1CCN(Cc2ccccc2)CC1.O=C(O)C(F)(F)F`, the Inhibition amounted to 93% in assay [1], 95% in assay [2] and 3% in assay [3].

As to `COc1ccc2nccc([C@@H](O)CN3CCC(NCc4cc5cccnc5[nH]4)CC3)c2n1.O=C(O)C(=O)O`, the Inhibition in assay [1] is reported as 90%; in assay [2], 0%; in assay [3], 7%.

On to `O=C(NC1CC1)c1cnc(N2CCC(Cc3ccccc3)CC2)c(Cl)c1.O=C(O)C(F)(F)F`, for which the Inhibition in assay [1] turned out to be 96%; in assay [2] it was 96%; in assay [3], 10%.

Consider `O=C(O)C(F)(F)F.O=S(=O)(NCCN1CCCC1)c1ccc(-c2cccc(CNCCc3cccs3)c2)cc1`, for which the Inhibition in assay [1] is recorded as 95%; in assay [2], 30%; in assay [3], 41%.

Regarding `COc1ccc(Cl)cc1N1CCN(CCCNC(=O)c2ccc(-c3nc4cc5ccccc5cc4[nH]3)c(F)c2)CC1`, the Inhibition is reported as 99% in assay [1], 62% in assay [2] and 12% in assay [3].

On to `COc1ccc(CN2CCCC(N3CC4(OC3=O)c3ccccc3-c3ccccc34)C2)c(O)c1` (stereo unspecified), for which the Inhibition is on record as 92% in assay [1], 34% in assay [2] and 14% in assay [3].

For `COC(=O)c1ccc(CN2CCC(N(Cc3cccc(Oc4ccccc4)c3)S(=O)(=O)c3ccc(NC(C)=O)cc3)CC2)cc1`, the Inhibition in assay [1] is recorded as 82%; in assay [2], 86%; in assay [3] it was 0%.

As to `O=C(Nc1ccc(Cl)cc1)Nc1ccc(-c2cccc(-c3nc4ccccc4[nH]3)c2)cc1`, the Inhibition is 100% in assay [1], 78% in assay [2] and 69% in assay [3].

For the molecule `CC(C)(C)C1CCC(C(=O)c2ccc3ccccc3c2O)CC1` (stereo unspecified), the Inhibition in assay [1] stood at 83%; in assay [2] it was 63%; in assay [3] it was 0%.

Consider `CN(C)CCN(C)Cc1ccc(-c2cccc(NC(=O)c3ccc(Cl)cc3)c2)cc1.O=C(O)C(F)(F)F`, for which the Inhibition in assay [1] was 97%; in assay [2], 71%; in assay [3], 69%.

Consider `COc1ccc(-c2cnn3ccc(Nc4cc(OC)c(OC)c(OC)c4)nc23)cc1OC`, for which the figures for the Inhibition in assay [1], in assay [2] and in assay [3] were 98%, 100% and 57%, respectively.

Consider `Cc1nnc2c(NC(=O)NC3CCCC3)cc3cc(-c4ccc(CN5CCN(C)CC5)cc4)ccc3n12`, for which the Inhibition in assay [1] came to 99%; in assay [2] it was 91%; in assay [3], 100%.

For `CN(C)CC1CCCN1Cc1ccccc1-c1cnn(C)c(=O)c1Oc1cccc(C#N)c1.O=C(O)C(F)(F)F` (stereo unspecified), the Inhibition in assay [1] is 92%; in assay [2], 15%; in assay [3], 26%.

As for `CC1CN(c2ccnc3ccc(Sc4ccc(Oc5ccccc5)cc4)cc23)CC(C)N1.Cl` (stereo unspecified), the Inhibition in assay [1] stood at 100%; in assay [2] it was 99%; in assay [3] it was 33%.

Regarding `Cl.N[C@@H](CCNC1CCN(c2cccc(C(F)(F)F)c2)CC1)Cc1ccc(F)c(F)c1`, the Inhibition in assay [1] worked out at 100%; in assay [2] it was 69%; in assay [3], 100%.

In the case of `CC(C)Cn1c2ccccc2c2nc3nc(N)nc(N)c3nc21`, the Inhibition in assay [1] is on record as 93%; in assay [2], 0%; in assay [3], 36%.

For the molecule `CNC(=O)c1cc(F)c(F)cc1Nc1nc(Nc2cccc(CS(C)(=O)=O)c2)ncc1Cl.O=CO`, the Inhibition in assay [1] was 91%; in assay [2], 90%; in assay [3], 52%.

Turning to `COC(=O)c1cc(NC(=O)Nc2ccc(Cn3ncc(N4CCCNCC4)c(Cl)c3=O)cc2)cc(C(=O)OC)c1.O=C(O)C(F)(F)F`, the Inhibition in assay [1] came out at 96%; in assay [2] it was 90%; in assay [3], 0%.

For the molecule `O=C(Nc1ccc(OCc2ccccc2)cc1)c1nc2ccccc2nc1Cl`, the Inhibition stood at 96% in assay [1], 95% in assay [2] and 48% in assay [3].

As to `COc1ccc2ncc(F)c(CCN3CC(O)C(CNCc4ccc5c(n4)NC(=O)CS5)C3)c2c1.Cl` (stereo unspecified), the Inhibition in assay [1] came to 92%; in assay [2], 34%; in assay [3], 0%.

In the case of `CN(C)/C(=N/C(=N)NCc1ccc(Cl)c(Cl)c1)NCCCCCCN/C(=N\C(=N)NCc1ccc(Cl)c(Cl)c1)N(C)C`, the Inhibition in assay [1] was determined as 93%; in assay [2], 99%; in assay [3], 20%.

`O=C(Nc1ccncc1)c1cn(-c2ccccc2)nc1-c1cccs1`: the Inhibition worked out at 98% in assay [1], 10% in assay [2] and 7% in assay [3].

Consider `c1ccc(Oc2ccc(Nc3ccnc4cc(-c5ccc(CNCCN6CCOCC6)o5)ccc34)cc2)cc1`, for which the Inhibition came to 99% in assay [1], 99% in assay [2] and 20% in assay [3].

For `Nc1ncc(-c2ccsc2)c2ccc(-c3cc(NCc4ccccc4)ncn3)cc12`, the Inhibition in assay [1] was determined as 100%; in assay [2], 86%; in assay [3], 0%.

On to `CCN(CC)CCN(Cc1ccc(-c2ccc(C(F)(F)F)cc2)cc1)C(=O)Cn1c(CCc2ccc(F)c(F)c2F)nc(=O)c2cccnc21.O=C(O)C(O)C(O)C(=O)O`, for which the Inhibition is 89% in assay [1], 20% in assay [2] and 29% in assay [3].

In the case of `CCCCCN1CCCC1CNS(=O)(=O)c1ccc(C(=O)Nc2ccc(C(F)(F)F)cc2)cc1.O=C(O)C(F)(F)F` (stereo unspecified), the Inhibition is 87% in assay [1], 0% in assay [2] and 19% in assay [3].

For `COc1ccc(NC(=O)/C=C/c2ccccc2Cl)cc1OCCN1CCC(N(C)C)CC1`, the Inhibition in assay [1] is 89%; in assay [2] it was 19%; in assay [3], 18%.
